# Experimental data from the supplement of paper PMC10849652.
# Of roughly 7,900 targets only a part is listed; those with a hit were picked by preference. About 0.6% of all pairs of compound and target were hits. Unmarked numbers belong to inactive results.
# Columns and labels:
# Assay in all cases: log2 fold change, soluble protein after heating vs DMSO (PISA); higher = thermal stabilisation; K562 cells, 10 uM, 30 min; active = over 0.2 and 3.5 SD of the protein, either way, in both replicates (recomputed)
# [1] = compound: NC(=O)Nc1cc(-c2cccc(F)c2)sc1C(=O)N[C@H]1CCCNC1
# How it was run: (§1)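 K562 cells at 2×10^6 cells/mL were exposed to 10 μM compound for 30 min, then aliquots were heated for 3 min across 48°C-58°C, pooled, and extracted in PBS containing 0.5% NP-40 at 4°C. The supernatant after 21,000xg for 90 min was taken as soluble protein and measured by TMTpro 16plex LC-MS/MS with channel sums equalised. Thermal stability is reported relative to control samples, with values from duplicates. Fold changes are given on a log2 scale.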
# [2] = compound: NC(=O)c1cnc(N[C@@H]2CCCC[C@@H]2N)nc1Nc1cccc(-n2nccn2)c1
# How it was run: as §1
# [3] = compound: NC1(c2ccc(-c3nc4ccn5c(=O)[nH]nc5c4cc3-c3ccccc3)cc2)CCC1
# How it was run: as §1
# [4] = compound: NCC(=O)Nc1ccc(-n2nc(C(F)(F)F)cc2-c2ccc3c(ccc4ccccc43)c2)cc1
# How it was run: as §1
# entinostat = compound: Nc1ccccc1NC(=O)c1ccc(CNC(=O)OCc2cccnc2)cc1 [entinostat]
# How it was run: as §1
# vorinostat = compound: O=C(CCCCCCC(=O)Nc1ccccc1)NO [vorinostat]
# How it was run: as §1
# citarinostat = compound: O=C(CCCCCCNC(=O)c1cnc(N(c2ccccc2)c2ccccc2Cl)nc1)NO [citarinostat]
# How it was run: as §1
# silmitasertib = compound: O=C(O)c1ccc2c(c1)nc(Nc1cccc(Cl)c1)c1ccncc12 [silmitasertib]
# How it was run: as §1
# [5] = compound: O=C1NC(=O)C(c2cnc3ccccn23)=C1c1cn2c3c(cc(F)cc13)CN(C(=O)N1CCCCC1)CC2
# How it was run: as §1
# [6] = compound: c1cc(OCCN2CCCCC2)cc(-c2n[nH]c3ccc(-c4nnc[nH]4)cc23)c1
# How it was run: as §1
# Chain of UniProt Q96KC8 (Q96KC8 whole entry, looked up): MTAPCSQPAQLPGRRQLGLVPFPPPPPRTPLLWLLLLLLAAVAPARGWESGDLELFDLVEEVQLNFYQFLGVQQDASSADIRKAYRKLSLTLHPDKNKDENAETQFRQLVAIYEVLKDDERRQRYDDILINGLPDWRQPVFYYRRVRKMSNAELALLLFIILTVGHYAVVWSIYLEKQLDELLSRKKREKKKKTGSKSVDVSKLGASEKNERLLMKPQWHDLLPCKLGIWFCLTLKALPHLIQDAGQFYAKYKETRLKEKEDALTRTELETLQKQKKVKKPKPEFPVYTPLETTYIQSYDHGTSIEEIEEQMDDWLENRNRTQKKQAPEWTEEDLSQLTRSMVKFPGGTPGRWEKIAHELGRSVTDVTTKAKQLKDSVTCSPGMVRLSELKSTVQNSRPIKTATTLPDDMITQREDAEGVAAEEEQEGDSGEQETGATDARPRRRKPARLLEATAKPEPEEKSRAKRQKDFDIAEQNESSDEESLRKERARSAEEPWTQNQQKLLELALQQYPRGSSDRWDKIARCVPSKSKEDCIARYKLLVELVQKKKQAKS
# Chain of UniProt Q13948 (Q13948 whole entry, looked up): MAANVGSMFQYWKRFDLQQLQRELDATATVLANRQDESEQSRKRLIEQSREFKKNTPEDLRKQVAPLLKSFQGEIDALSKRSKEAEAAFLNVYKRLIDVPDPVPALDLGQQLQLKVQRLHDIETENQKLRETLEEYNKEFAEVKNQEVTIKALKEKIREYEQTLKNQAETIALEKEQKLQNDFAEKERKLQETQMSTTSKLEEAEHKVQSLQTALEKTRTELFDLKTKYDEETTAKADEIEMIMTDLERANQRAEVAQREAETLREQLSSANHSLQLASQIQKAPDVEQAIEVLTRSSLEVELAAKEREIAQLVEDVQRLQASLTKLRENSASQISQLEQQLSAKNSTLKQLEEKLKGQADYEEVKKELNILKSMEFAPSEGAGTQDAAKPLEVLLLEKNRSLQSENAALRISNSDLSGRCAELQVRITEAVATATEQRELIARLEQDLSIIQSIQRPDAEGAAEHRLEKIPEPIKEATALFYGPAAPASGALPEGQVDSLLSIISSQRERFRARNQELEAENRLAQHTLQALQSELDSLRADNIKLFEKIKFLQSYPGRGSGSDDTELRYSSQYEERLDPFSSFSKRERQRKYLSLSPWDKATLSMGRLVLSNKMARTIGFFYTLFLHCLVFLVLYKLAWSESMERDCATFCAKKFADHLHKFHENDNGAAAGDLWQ
# Chain of UniProt Q9NYP7 (Q9NYP7 whole entry, looked up): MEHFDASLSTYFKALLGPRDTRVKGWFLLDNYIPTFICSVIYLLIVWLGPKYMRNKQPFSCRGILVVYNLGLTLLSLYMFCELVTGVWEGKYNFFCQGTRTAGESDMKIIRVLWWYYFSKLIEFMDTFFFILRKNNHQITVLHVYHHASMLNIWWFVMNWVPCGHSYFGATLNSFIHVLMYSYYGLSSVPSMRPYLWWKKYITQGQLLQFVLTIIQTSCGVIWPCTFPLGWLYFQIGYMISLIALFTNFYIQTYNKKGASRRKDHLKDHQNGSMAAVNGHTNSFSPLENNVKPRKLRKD
# Chain of UniProt Q9NX74 (Q9NX74 whole entry, looked up): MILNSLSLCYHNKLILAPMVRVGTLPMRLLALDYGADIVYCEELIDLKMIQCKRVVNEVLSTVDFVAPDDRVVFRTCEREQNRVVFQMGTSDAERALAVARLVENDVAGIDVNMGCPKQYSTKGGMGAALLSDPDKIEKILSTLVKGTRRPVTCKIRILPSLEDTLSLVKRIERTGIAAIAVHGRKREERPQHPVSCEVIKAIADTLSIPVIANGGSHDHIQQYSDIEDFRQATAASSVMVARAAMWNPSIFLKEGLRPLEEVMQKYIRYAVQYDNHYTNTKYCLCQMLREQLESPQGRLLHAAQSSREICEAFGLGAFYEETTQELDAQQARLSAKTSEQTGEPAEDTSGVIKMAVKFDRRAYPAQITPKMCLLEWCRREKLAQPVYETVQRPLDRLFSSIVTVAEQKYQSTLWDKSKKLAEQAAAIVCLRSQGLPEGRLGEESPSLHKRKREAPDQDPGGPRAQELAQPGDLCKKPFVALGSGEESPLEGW
# Chain of UniProt P35222 (P35222 whole entry, looked up): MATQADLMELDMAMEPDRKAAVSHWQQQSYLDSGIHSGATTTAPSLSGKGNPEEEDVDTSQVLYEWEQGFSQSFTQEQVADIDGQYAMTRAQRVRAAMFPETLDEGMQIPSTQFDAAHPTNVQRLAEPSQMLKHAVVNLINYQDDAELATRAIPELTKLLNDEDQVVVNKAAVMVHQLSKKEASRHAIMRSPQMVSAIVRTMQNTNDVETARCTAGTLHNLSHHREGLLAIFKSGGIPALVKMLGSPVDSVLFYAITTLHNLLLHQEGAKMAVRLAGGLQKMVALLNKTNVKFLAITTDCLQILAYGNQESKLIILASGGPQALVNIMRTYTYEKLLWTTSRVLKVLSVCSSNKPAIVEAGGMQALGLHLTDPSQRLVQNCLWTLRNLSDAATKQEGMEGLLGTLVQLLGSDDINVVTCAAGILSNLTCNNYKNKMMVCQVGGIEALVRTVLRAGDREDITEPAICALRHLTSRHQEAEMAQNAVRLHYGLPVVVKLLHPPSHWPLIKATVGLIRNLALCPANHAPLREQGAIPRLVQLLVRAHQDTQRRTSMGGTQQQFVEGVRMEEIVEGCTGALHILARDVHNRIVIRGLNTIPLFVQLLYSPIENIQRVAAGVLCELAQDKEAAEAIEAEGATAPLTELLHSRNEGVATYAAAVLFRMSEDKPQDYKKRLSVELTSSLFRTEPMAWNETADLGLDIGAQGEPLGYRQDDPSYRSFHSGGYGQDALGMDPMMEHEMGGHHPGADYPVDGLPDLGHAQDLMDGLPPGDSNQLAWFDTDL
# Chain of UniProt Q9NXW2 (Q9NXW2 whole entry, looked up): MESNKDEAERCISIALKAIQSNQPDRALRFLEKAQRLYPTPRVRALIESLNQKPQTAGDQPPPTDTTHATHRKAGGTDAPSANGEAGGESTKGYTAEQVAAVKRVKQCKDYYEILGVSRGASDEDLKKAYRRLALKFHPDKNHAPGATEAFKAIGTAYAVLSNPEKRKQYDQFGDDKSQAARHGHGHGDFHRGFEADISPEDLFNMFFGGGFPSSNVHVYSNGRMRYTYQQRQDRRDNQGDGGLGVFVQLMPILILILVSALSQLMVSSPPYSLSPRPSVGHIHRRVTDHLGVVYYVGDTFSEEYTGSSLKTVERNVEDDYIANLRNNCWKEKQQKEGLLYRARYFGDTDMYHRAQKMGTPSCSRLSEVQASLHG
# Chain of UniProt O60610 (O60610 whole entry, looked up): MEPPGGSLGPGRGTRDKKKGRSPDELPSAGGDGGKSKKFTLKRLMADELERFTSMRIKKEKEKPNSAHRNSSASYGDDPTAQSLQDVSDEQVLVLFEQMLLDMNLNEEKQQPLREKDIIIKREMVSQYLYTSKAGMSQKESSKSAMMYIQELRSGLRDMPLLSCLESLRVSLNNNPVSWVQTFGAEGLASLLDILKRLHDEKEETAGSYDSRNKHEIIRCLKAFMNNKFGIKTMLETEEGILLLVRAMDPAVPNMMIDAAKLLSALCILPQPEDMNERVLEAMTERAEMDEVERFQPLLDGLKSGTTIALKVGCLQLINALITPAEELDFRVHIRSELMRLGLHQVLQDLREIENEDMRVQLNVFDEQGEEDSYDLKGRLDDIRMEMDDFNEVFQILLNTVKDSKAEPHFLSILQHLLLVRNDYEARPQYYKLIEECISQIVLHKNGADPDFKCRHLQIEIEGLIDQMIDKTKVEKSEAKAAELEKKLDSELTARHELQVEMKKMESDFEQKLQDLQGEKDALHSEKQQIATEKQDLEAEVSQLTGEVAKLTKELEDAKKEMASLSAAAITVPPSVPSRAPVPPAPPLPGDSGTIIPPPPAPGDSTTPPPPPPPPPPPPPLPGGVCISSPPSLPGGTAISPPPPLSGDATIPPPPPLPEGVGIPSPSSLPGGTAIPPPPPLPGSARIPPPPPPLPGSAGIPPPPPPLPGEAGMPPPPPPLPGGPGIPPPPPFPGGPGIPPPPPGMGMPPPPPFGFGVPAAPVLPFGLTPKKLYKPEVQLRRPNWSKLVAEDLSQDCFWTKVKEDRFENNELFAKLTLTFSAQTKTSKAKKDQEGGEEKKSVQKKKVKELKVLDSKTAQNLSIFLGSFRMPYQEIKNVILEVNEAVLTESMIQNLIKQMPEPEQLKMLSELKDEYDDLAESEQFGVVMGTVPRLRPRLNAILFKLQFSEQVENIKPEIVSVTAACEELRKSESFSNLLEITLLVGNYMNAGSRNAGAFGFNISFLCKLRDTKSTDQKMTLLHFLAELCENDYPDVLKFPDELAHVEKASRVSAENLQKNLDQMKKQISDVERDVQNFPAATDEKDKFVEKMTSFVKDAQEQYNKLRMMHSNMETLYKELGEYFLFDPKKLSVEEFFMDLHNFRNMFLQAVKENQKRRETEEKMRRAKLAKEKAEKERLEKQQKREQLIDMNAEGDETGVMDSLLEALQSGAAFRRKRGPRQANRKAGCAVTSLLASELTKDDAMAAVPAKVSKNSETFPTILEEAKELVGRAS
# Chain of UniProt Q99615 (Q99615 whole entry, looked up): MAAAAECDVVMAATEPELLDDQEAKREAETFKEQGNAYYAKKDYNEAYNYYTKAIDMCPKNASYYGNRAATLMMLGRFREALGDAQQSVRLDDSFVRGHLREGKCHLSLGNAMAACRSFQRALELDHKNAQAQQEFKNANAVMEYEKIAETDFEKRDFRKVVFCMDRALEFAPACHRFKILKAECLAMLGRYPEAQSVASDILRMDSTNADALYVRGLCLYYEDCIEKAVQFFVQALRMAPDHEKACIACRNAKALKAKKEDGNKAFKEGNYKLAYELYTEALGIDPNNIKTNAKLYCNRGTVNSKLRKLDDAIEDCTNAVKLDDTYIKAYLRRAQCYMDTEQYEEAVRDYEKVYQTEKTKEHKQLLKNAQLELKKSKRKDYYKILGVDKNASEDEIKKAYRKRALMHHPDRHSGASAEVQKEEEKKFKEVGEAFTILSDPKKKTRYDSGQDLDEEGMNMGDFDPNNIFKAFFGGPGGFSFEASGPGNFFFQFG
Target,log2 fold change [1],log2 fold change [2],log2 fold change [3],log2 fold change [4],log2 fold change (entinostat),log2 fold change (vorinostat),log2 fold change (citarinostat),log2 fold change (silmitasertib),log2 fold change [5],log2 fold change [6]
DTNBP1 (UniProt Q96EV8),-0.022,-0.011,-0.038,-0.063,0.033,0.091,-0.001,-0.013,-0.032,-0.042
CTNNB1 (UniProt P35222),-0.14,-0.06,-0.18,-0.2,-0.078,-0.001,0.093,0.03,1.3 (active),-0.107
DBR1 (UniProt Q9UK59),0.002,-0.017,-0.002,0.052,-0.023,-0.215 (active),0.014,-0.012,-0.004,-0.072
CUX1 isoform 3 (UniProt P39880),-0.016,-0.006,-0.034,-0.076,-0.028,0.034,0.019,0.046,-0.022,-0.004
DUS2 (UniProt Q9NX74),0.051,-0.066,-0.091,-0.004,0.008,0.041,0.124,0.092,-0.424 (active),0.038
ELOVL5 isoform 2 (UniProt Q9NYP7),-0.07,0.001,-0.194,-0.065,0.056,0.062,0,0.098,0.035,-0.158
DTYMK (UniProt P23919),0.005,-0.011,-0.169,-0.014,-0.035,0.043,0.047,-0.04,-0.058,-0.071
ERLIN2 (UniProt O94905),0.04,-0.047,-0.01,-0.062,0.032,0.048,0.011,0.002,0.069,-0.044
CUX1 isoform 2 (UniProt Q13948),-0.027,-0.031,-0.033,-0.026,0.343 (active),0.076,0.137,-0.016,-0.047,-0.03
DNAJB12 (UniProt Q9NXW2),-0.03,-0.018,-0.048,-0.029,0.001,0.027,0.027,0.079,-0.038,0.002
EEF1B2 (UniProt P24534),0.012,-0.112,-0.035,-0.09,0.04,0.02,0.004,0.027,-0.007,-0.035
DEGS1 (UniProt O15121),-0.101,0.249,0.086,-0.169,-0.006,0.077,0.109,-0.053,-0.003,-0.063
EHD2 (UniProt Q9NZN4),-0.034,-0.048,-0.072,-0.096,0.033,0.055,0.048,0.012,-0.04,-0.015
DNAJC1 (UniProt Q96KC8),0.013,-0.055,-0.082,-0.08,0.042,0.106,0.017,0.01,-0.016,-0.083
FAM117A (UniProt Q9C073),-0.135,0,-0.05,-0.03,0.046,-0.011,0.043,-0.422 (active),0.038,-0.251 (active)
DUS3L (UniProt Q96G46),0.113,-0.012,0.194,0.003,0.003,0.093,0.058,0.112,-0.176,-0.029
DPH5 isoform 5 (UniProt Q9H2P9),-0.036,-0.005,0.209,-0.003,-0.018,-0.009,0.017,-0.008,0.109,0.038
EIF4E isoform 2 (UniProt P06730),0.005,0.226,0.059,0.126,-0.073,-0.01,-0.026,0.102,-0.044,0.141
EEF1AKNMT (UniProt Q8N6R0),-0.025,-0.061,-0.109,-0.017,0.038,0.161,-0.002,0.059,0.055,0.031
EIF3J (UniProt O75822),0.035,-0.033,-0.072,0.007,0.012,0.143,0.001,0.042,-0.017,0.022
DIAPH1 (UniProt O60610),-0.156,-0.085,-0.067,-0.064,0.024,0.066,0.056,0.115,0.178,-0.046
FAM118B (UniProt Q9BPY3),-0.034,-0.118,-0.381 (active),-0.027,0.047,0.064,0.052,-0.082,-0.13,-0.078
EXOC1 (UniProt Q9NV70),0.043,-0.162,-0.228,-0.065,0.062,0.082,0.014,0.127,0.069,-0.165
DPYSL2 (UniProt Q16555),0.053,0.01,0.014,-0.056,-0.037,0.276,-0.017,-0.118,-0.224,-0.054
DDOST (UniProt P39656),0.003,-0.013,-0.057,0.014,0.007,-0.036,0.017,0.05,-0.017,-0.116
EPHX2 (UniProt P34913),-0.148,-0.05,-0.016,-0.015,0.045,0.113,0.025,0.003,-0.025,-0.037
DNAJC7 (UniProt Q99615),-0.067,-0.029,-0.204,-0.071,0.05,0.043,0.071,0.001,-0.03,-0.001
FAF2 (UniProt Q96CS3),-0.016,-0.038,-0.038,-0.027,0.021,0.092,0.015,0.007,-0.054,-0.018
ELAC1 (UniProt Q9H777),0.014,0.053,,-0.082,-0.202,0.285,0.05,,0.075,-0.05
EHBP1L1 (UniProt Q8N3D4),-0.091,-0.04,-0.039,-0.039,0,0.054,0.041,0.015,-0.043,-0.101
